# Experimental data from the supplement of paper PMC10849652.
# About 8,800 targets were measured; listed, in parts, are those with a hit and a random draw of the rest. About 0.5% of all pairs of compound and target were hits.
# Compound: C[C@H](Nc1ncnc2nc[nH]c12)c1cc2cccc(Cl)c2c(=O)n1-c1ccccc1 [duvelisib]
# Assay: log2 fold change, soluble protein after heating vs DMSO (PISA); higher = thermal stabilisation; K562 lysate, 10 uM; active = over 0.2 and 3.5 SD of the protein, either way, in both replicates (recomputed)
# In short: (§1)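 Log-two fold change in thermal stability relative to solvent controls is reported from duplicates. For each sample, crude K562 extract from dounce-homogenised pellets in PBS pH 7.4 with 1 mM MgCl2, at 1 mg/mL protein, was treated with 10 μM compound for 30 min. Aliquots heated for 3 min across 48°C-58°C were pooled, brought to 0.5% NP-40 at 4°C and cleared at 21,000xg for 90 min. The supernatant was quantified by TMTpro 16plex LC-MS/MS with channel sums equalised.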
# UniProt Q96F44, sequence (Q96F44 whole entry, looked up): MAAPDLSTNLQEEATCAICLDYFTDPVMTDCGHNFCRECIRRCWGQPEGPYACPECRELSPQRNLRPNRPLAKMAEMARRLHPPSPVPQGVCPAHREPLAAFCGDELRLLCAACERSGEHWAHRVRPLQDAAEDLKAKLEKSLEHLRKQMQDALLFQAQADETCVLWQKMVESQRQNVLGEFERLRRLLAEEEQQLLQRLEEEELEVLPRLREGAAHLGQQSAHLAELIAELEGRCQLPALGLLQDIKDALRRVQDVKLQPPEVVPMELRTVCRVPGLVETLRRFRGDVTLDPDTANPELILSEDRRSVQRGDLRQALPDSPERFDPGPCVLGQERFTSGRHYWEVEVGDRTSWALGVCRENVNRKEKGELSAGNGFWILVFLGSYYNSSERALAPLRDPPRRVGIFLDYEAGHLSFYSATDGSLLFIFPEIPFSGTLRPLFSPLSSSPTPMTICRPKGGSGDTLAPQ
# UniProt Q53H54, sequence (Q53H54 whole entry, looked up): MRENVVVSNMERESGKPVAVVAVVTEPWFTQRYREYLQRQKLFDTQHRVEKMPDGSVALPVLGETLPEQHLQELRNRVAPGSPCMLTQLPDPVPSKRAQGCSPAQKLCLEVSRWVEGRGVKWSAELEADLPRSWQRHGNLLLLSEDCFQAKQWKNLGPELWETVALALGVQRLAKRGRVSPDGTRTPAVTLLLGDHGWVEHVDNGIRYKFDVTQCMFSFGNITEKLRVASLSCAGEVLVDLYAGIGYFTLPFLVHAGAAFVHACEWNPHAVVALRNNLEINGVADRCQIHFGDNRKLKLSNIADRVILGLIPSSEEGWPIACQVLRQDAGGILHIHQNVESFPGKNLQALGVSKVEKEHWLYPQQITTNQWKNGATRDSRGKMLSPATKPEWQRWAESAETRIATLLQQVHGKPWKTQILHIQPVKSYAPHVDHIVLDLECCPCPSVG
# UniProt P43897, sequence (P43897 whole entry, looked up): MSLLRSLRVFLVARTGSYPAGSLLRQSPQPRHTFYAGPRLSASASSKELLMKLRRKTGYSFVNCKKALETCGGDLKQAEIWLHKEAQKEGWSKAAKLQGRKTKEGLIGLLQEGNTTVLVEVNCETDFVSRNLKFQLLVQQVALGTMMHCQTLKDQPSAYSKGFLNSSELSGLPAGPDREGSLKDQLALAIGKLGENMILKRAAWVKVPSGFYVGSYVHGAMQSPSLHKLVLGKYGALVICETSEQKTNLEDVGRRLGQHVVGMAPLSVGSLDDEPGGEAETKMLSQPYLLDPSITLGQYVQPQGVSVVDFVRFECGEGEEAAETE
# UniProt P48553, sequence (P48553 whole entry, looked up): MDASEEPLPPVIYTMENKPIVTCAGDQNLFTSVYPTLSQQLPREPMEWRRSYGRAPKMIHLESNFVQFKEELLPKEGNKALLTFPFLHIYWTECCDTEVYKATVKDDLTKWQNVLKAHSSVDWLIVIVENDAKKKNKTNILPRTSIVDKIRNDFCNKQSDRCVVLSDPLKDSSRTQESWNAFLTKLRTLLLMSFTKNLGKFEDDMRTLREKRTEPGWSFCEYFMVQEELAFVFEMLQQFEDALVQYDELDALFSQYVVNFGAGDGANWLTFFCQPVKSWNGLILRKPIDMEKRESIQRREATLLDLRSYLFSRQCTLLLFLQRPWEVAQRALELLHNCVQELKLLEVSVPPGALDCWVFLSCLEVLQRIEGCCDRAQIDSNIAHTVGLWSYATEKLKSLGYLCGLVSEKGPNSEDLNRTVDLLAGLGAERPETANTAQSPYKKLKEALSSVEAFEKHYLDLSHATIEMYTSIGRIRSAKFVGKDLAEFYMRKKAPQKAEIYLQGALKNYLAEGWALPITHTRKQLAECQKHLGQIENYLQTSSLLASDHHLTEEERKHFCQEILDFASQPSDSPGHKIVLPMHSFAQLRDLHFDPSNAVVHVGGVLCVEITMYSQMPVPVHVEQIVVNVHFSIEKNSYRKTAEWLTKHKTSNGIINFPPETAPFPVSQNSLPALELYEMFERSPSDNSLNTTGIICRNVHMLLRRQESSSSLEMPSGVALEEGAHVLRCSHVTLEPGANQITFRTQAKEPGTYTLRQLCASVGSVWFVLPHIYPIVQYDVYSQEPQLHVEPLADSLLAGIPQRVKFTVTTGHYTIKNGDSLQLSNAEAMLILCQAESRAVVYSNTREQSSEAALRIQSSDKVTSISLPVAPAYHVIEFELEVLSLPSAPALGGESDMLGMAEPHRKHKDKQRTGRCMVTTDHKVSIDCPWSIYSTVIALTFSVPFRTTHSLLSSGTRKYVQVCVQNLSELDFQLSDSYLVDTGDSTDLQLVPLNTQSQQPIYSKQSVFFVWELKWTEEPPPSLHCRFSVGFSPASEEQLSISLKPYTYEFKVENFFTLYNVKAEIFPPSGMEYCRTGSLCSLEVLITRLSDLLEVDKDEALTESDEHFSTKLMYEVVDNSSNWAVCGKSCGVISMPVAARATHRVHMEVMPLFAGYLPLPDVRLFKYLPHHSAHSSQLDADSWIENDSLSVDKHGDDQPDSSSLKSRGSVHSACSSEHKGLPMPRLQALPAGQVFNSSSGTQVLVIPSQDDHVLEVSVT
# UniProt Q8N0Z6, sequence (Q8N0Z6 whole entry, looked up): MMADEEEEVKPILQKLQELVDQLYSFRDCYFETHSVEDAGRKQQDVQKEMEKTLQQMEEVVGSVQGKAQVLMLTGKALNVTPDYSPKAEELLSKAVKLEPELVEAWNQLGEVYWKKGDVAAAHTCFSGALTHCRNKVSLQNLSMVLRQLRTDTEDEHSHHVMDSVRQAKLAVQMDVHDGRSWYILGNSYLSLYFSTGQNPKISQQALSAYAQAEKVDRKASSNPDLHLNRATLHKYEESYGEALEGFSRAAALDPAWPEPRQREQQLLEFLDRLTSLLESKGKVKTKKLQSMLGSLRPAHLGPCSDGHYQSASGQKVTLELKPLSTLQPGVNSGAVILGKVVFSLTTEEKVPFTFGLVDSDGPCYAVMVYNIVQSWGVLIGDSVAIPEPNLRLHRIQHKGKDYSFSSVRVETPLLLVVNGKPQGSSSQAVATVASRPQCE
# UniProt P28289, sequence (P28289 whole entry, looked up): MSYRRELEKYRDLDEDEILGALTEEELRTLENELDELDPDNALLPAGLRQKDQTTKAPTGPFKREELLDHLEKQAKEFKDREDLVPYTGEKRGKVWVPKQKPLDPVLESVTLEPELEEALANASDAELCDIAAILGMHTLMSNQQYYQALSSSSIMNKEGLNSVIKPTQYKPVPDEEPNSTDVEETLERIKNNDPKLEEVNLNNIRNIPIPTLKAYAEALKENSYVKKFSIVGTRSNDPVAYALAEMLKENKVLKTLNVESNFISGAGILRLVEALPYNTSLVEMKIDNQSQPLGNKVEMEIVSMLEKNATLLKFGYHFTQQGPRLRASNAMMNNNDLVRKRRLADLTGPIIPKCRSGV
# UniProt P67936, sequence (P67936 whole entry, looked up): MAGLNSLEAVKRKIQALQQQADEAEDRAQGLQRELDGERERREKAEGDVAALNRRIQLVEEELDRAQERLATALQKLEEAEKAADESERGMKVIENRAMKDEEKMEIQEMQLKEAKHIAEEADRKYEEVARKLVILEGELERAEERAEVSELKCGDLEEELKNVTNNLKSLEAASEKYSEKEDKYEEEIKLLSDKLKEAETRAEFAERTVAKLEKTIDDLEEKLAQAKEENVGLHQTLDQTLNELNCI
# UniProt O95857, sequence (O95857 whole entry, looked up): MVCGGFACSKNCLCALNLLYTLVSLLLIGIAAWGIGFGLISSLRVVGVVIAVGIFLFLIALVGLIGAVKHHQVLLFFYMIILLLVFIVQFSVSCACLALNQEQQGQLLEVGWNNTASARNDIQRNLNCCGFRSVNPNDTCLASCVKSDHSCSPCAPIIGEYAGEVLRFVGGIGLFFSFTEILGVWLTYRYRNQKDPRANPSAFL
# UniProt P62256, sequence (P62256 whole entry, looked up): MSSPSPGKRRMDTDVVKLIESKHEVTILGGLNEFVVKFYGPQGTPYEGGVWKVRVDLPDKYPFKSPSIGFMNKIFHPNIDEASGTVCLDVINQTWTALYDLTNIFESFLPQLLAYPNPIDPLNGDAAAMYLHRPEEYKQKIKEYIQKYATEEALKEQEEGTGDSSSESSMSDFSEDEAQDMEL
# UniProt Q9NX07, sequence (Q9NX07 whole entry, looked up): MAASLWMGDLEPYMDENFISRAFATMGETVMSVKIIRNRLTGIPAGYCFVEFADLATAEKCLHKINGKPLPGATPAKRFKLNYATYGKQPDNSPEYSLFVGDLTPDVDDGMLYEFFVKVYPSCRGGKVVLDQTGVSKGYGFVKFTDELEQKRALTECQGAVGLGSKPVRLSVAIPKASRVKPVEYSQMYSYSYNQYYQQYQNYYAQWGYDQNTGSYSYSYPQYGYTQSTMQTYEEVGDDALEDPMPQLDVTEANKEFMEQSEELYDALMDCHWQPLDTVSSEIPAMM
# UniProt P68363, sequence (P68363 whole entry, looked up): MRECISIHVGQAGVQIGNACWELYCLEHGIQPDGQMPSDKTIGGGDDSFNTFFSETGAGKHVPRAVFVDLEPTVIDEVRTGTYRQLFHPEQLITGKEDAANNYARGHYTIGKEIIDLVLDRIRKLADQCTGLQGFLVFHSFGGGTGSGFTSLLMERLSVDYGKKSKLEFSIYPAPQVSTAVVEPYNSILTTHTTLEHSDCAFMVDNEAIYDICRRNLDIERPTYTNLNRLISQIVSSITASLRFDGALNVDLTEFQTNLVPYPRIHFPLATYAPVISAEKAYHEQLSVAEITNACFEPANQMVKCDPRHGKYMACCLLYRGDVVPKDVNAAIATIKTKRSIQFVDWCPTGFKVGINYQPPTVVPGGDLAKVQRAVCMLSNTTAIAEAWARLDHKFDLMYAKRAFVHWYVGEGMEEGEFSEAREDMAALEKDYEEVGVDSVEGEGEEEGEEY
# UniProt P04183, sequence (P04183 whole entry, looked up): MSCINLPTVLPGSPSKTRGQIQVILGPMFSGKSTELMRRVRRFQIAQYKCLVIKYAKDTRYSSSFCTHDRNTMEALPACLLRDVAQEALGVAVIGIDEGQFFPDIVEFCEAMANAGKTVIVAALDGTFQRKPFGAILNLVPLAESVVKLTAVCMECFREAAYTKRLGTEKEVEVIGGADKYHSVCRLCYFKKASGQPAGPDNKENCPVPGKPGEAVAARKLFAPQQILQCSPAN
row,Target,log2 fold change
1,TUBB1 (UniProt Q9H4B7),-0.01 (inactive)
2,TUBGCP2 isoform 4 (UniProt Q9BSJ2),-0.001 (inactive)
3,TPM4 isoform 2 (UniProt P67936),0.011 (inactive)
4,TMOD1 (UniProt P28289),-0.008 (inactive)
5,TRAPPC10 (UniProt P48553),-0.016 (inactive)
6,TRMT12 (UniProt Q53H54),0.055 (inactive)
7,TSPAN13 (UniProt O95857),-0.241 (inactive)
8,UBE2H (UniProt P62256),0.016 (inactive)
9,TLE3 isoform 5 (UniProt Q04726),0.031 (inactive)
10,TSFM (UniProt P43897),0.025 (inactive)
11,TRMT2A (UniProt Q8IZ69),-0.036 (inactive)
12,TUBA1B (UniProt P68363),-0.011 (inactive)
13,TUT4 (UniProt Q5TAX3),0.006 (inactive)
14,TBL2 (UniProt Q9Y4P3),0.014 (inactive)
15,TK1 (UniProt P04183),0.023 (inactive)
16,TTC5 (UniProt Q8N0Z6),0.032 (inactive)
17,TRNAU1AP (UniProt Q9NX07),-0.058 (inactive)
18,UBR5 (UniProt O95071),-0.004 (inactive)
19,TRAF2 isoform 2 (UniProt Q12933),0.006 (inactive)
20,UCHL5 isoform 3 (UniProt Q9Y5K5),-0.01 (inactive)
21,TRIM23 (UniProt P36406),0.134 (inactive)
22,TRIM11 (UniProt Q96F44),-0.016 (inactive)

# Compound: Cc1cc(Nc2cc(CN3CCOCC3)c3nc(C)c(Cc4ccc(Cl)cc4F)n3n2)n[nH]1 [gandotinib]
# Assay: as above
# In short: as §1
row,Target,log2 fold change
1,TBCE (UniProt Q15813),-0.034 (inactive)
2,TNPO3 (UniProt Q9Y5L0),-0.006 (inactive)
3,TRIM33 (UniProt H0Y612),0.019 (inactive)
4,TPST2 (UniProt O60704),0.109 (inactive)
5,UBR4 (UniProt Q5T4S7),-0.08 (inactive)
6,TTK (UniProt P33981),0.058 (inactive)
7,TP53RK (UniProt Q96S44),-0.041 (inactive)
8,TUBGCP3 (UniProt Q96CW5),-0.054 (inactive)
9,UBR3 isoform 4 (UniProt Q6ZT12),-0.046 (inactive)
10,TRIM33 isoform 2 (UniProt Q9UPN9),-0.023 (inactive)
11,TOE1 (UniProt Q96GM8),-0.016 (inactive)
12,UBA1 (UniProt P22314),-0.017 (inactive)
13,TUBB1 (UniProt Q9H4B7),-0.015 (inactive)
14,TUBGCP2 isoform 4 (UniProt Q9BSJ2),-0.087 (inactive)
15,TPM4 isoform 2 (UniProt P67936),-0.138 (inactive)
16,TMOD1 (UniProt P28289),-0.059 (inactive)
17,TRAPPC10 (UniProt P48553),0.022 (inactive)

row,Target,log2 fold change
1,TRMT12 (UniProt Q53H54),-0.054 (inactive)
2,TSPAN13 (UniProt O95857),0.32 (inactive)
3,UBE2H (UniProt P62256),-0.172 (inactive)
4,TLE3 isoform 5 (UniProt Q04726),-0.062 (inactive)
5,TSFM (UniProt P43897),-0.122 (inactive)
6,TRMT2A (UniProt Q8IZ69),-0.03 (inactive)
7,TUBA1B (UniProt P68363),0.022 (inactive)
8,TUT4 (UniProt Q5TAX3),-0.001 (inactive)
9,TBL2 (UniProt Q9Y4P3),-0.053 (inactive)
10,TK1 (UniProt P04183),0.062 (inactive)
11,TTC5 (UniProt Q8N0Z6),-0.048 (inactive)
12,TRNAU1AP (UniProt Q9NX07),0.042 (inactive)
13,UBR5 (UniProt O95071),-0.018 (inactive)
14,TRAF2 isoform 2 (UniProt Q12933),-0.045 (inactive)
15,UCHL5 isoform 3 (UniProt Q9Y5K5),-0.044 (inactive)
16,TRIM23 (UniProt P36406),0.372 (active)
17,TRIM11 (UniProt Q96F44),-0.03 (inactive)

# Compound: Cc1cc(Nc2cc(N3CCN(C)CC3)nc(Sc3ccc(NC(=O)C4CC4)cc3)n2)n[nH]1 [tozasertib]
# Assay: as above
# In short: as §1
row,Target,log2 fold change
1,TBCE (UniProt Q15813),-0.004 (inactive)
2,TNPO3 (UniProt Q9Y5L0),-0.036 (inactive)
3,TRIM33 (UniProt H0Y612),0.07 (inactive)
4,TPST2 (UniProt O60704),-0.043 (inactive)
5,UBR4 (UniProt Q5T4S7),0 (inactive)
6,TTK (UniProt P33981),-0.054 (inactive)
7,TP53RK (UniProt Q96S44),-0.01 (inactive)
8,TUBGCP3 (UniProt Q96CW5),0.027 (inactive)
9,UBR3 isoform 4 (UniProt Q6ZT12),0.06 (inactive)
10,TRIM33 isoform 2 (UniProt Q9UPN9),0.011 (inactive)
11,TOE1 (UniProt Q96GM8),0.059 (inactive)
12,UBA1 (UniProt P22314),-0.005 (inactive)
13,TUBB1 (UniProt Q9H4B7),-0.027 (inactive)
14,TUBGCP2 isoform 4 (UniProt Q9BSJ2),0.002 (inactive)
15,TPM4 isoform 2 (UniProt P67936),-0.027 (inactive)
16,TMOD1 (UniProt P28289),0.026 (inactive)
17,TRAPPC10 (UniProt P48553),-0.01 (inactive)

row,Target,log2 fold change
1,TRMT12 (UniProt Q53H54),-0.021 (inactive)
2,TSPAN13 (UniProt O95857),-0.207 (inactive)
3,UBE2H (UniProt P62256),0.024 (inactive)
4,TLE3 isoform 5 (UniProt Q04726),-0.089 (inactive)
5,TSFM (UniProt P43897),0.047 (inactive)
6,TRMT2A (UniProt Q8IZ69),0.001 (inactive)
7,TUBA1B (UniProt P68363),-0.011 (inactive)
8,TUT4 (UniProt Q5TAX3),0.047 (inactive)
9,TBL2 (UniProt Q9Y4P3),0.063 (inactive)
10,TK1 (UniProt P04183),0 (inactive)
11,TTC5 (UniProt Q8N0Z6),0.076 (inactive)
12,TRNAU1AP (UniProt Q9NX07),-0.018 (inactive)
13,UBR5 (UniProt O95071),0.001 (inactive)
14,TRAF2 isoform 2 (UniProt Q12933),0.007 (inactive)
15,UCHL5 isoform 3 (UniProt Q9Y5K5),-0.007 (inactive)
16,TRIM23 (UniProt P36406),0.026 (inactive)
17,TRIM11 (UniProt Q96F44),-0.006 (inactive)
